Here are results for 13 molecules from PubChem BioAssay.

Active and inactive are the calls of the source.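 The calls were made as follows, unless noted: active = efflux inhibition above 0.42, the validation set average plus 4 SD; inconclusive = no clear call, values can overlap the other calls; inactive = the rest.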

A short description of experiment [1]: inhibitors of CD8+ T cell-vesicle binding, pilot screen, LFA-1/ICAM-1 modulator project, MLPCN validation set, flow cytometry (AID 2523;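 active = response below a set limit, under 55% cells CD8-positive and vesicle-bound, and CD8 cells' 90th-percentile brightness under 279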;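 as to vesicle binding response: mean PE anti-B7-1 fluorescence of CD8+ cells relative to row control; 100% = QL9-loaded vesicles with DMSO vehicle in the same plate row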). The settings on record: 2C mouse CD8+ T cells, at 7 µM, stronger effect = lower value; double positive events: measured here: CD8+/vesicle+ event percentage. (In general: A flow cytometer gives signals particle by particle.)
Experiment [2] deals with Integrin beta-1 (Homo sapiens) + Integrin alpha-4 (Homo sapiens) (UniProt P13612+P05556). The experiment in a line: inhibition of HUTS-21 binding to VLA-4, pilot screen, VLA-4 allosteric modulator project, U937 cells, HUTS-21 mAb, flow cytometry, validation set (AID 2674;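 active = inhibition above 50%, about 3 SD of the validation set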;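 also: antibody binding induced by the VLA-4 ligand LDV present at three times its Kd; 0% = LDV ligand with antibody and no compound and 100% = antibody without LDV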). The following applies: HUTS-21 LIBS mAb binding, at 6.7 µM, stronger effect = higher value, binding induced by LDV ligand.

Experiment [3] can be described thus: superoxide lowering in aged yeast cells, pilot screen, validation compound set (AID 2706;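 active = superoxide response below 65% of plate, a cut near 3 SD across the whole screen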;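 also: yeast exposed to compound for one week at 30 degrees C before staining; 100% = mean of all compound wells on the same plate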). The following applies: S. cerevisiae aging, superoxide DHE fluorescence; at 10 µM, stronger effect = lower value.
In experiment [4] the target is Beta-adrenergic receptor kinase 1 (Homo sapiens) (UniProt P25098). The experiment in a line: GRK2 binders displacing RNA aptamer, biochemical, validation, human GRK2, bead flow cytometry (AID 488806;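 active = aptamer binding inhibition above 30%, about 3 SD of noise from non-fluorescent compounds; inactive = inhibition at or below 30%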). The settings on record: bead-bound GRK2, FAM-aptamer displacement, at 10 µM, stronger effect = higher value.
Experiment [5] deals with Beta-2 adrenergic receptor (Homo sapiens) (UniProt P07550). The experiment is described as follows: beta2AR agonists driving receptor internalization, pilot screen, cell-based, FAP fluorogen, flow cytometry, validation set (AID 504459;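 active = percent response above 42, roughly 3 SD of non-fluorescent test compounds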;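 also: agonist-driven loss of surface beta2AR via internalization measured by FAP dye flow cytometry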). The settings on record: Am2.2-beta2AR cells, FAP surface receptor flow cytometry; at 10 µM; stronger effect = higher value.
Experiment [6] addresses AP-2 complex subunit beta (Homo sapiens) (UniProt P63010). The experiment in a line: inhibitors of arrestin peptide binding to AP2, pilot screen, biochemical, validation set, GST-AP2 beads, flow cytometry (AID 504541;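 active = inhibition above 54%, about 3 SD of non-fluorescent compounds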;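 also: AP2 carries R879A mutation and is captured from E. coli lysate; bead-bound FITC arrestin peptide fluorescence measuring arrestin peptide binding to AP2; 0% = DMSO wells and 100% = excess unlabeled arrestin peptide control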). The settings on record: FITC arrestin peptide, at 10 µM, stronger effect = higher value, AP2 beta2 appendage fragment, R879A mutant.
Experiment [7] in a line: yeast V-ATPase proton transport modulators, S. cerevisiae, pHLuorin, HTS validation (AID 504600; in the data active = response above about 15%;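 also: plate controls were DMSO for no effect and reference compound for full effect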). The following applies: S. cerevisiae pHLuorin cytosolic pH, at 10 µM, stronger effect = higher value.
Experiment [8] has as its system anti-desmoglein-3 scFv antibody binding to human DSG3. The experiment is described as follows: inhibitors of anti-DSG3 scFv binding to DSG3, pilot screen, biochemical, validation compound set, bead-based, flow cytometry (AID 588368;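 active = binding below the plate cutoff, the plate median minus 3 SD, with a reading above zero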;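 also: signal is the median channel fluorescence of bead-bound GFP antibody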). The settings on record: Protein G beads, DSG3-Fc, scFv-GFP binding, at 10 µM, stronger effect = lower value.
The nature of experiment [9]: inhibitors of fungal efflux pumps CDR1, CDR2, MDR1, pilot screen, validation compound set, multiplex, phenotypic (AID 588506).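 Also: Nile Red retained in cells so higher fluorescence means more efflux inhibition; 0 = negative control wells and 1 = enniatin B 25 µM full block.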 The following applies: S. cerevisiae pump-expressing triplex, Nile Red efflux flow cytometry; at 10 µM; stronger effect = higher value; the pumps come from Candida albicans.
Experiment [10] addresses ATP-binding cassette sub-family B member 6 (Homo sapiens) (UniProt Q9NP58). The experiment in a line: ABCB6 transporter inhibitors, pilot screen, K562-ABCB6 cells, flow cytometry, validation set (AID 588550;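 active = inhibition above the screen-wide mean plus 3 SD, about 51%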;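 also: 0% = DMSO wells and 100% = benzethonium chloride 70 µM positive control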). The settings on record: K562-ABCB6 porphyrin accumulation, 1 h, at 10 µM, stronger effect = higher value.
A short description of experiment [11]: promoters of myeloid differentiation in arrested cells, primary screen, cell-based, GFP/MAC1 double positive, flow cytometry, validation set (AID 588685;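 active = differentiation response of at least 50%, scaled between solvent and reference control, from cells with both markers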;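 also: compound exposure lasts four days before antibody staining and flow analysis; 0% = DMSO wells and 100% = 5 µM fulvestrant positive control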). The settings on record: ER-HoxA9 marrow cells, stronger effect = higher value, normalized: vehicle 0, fulvestrant 100.

Chain of Integrin beta-1 (Homo sapiens) + Integrin alpha-4 (Homo sapiens) (P05556 whole entry, looked up): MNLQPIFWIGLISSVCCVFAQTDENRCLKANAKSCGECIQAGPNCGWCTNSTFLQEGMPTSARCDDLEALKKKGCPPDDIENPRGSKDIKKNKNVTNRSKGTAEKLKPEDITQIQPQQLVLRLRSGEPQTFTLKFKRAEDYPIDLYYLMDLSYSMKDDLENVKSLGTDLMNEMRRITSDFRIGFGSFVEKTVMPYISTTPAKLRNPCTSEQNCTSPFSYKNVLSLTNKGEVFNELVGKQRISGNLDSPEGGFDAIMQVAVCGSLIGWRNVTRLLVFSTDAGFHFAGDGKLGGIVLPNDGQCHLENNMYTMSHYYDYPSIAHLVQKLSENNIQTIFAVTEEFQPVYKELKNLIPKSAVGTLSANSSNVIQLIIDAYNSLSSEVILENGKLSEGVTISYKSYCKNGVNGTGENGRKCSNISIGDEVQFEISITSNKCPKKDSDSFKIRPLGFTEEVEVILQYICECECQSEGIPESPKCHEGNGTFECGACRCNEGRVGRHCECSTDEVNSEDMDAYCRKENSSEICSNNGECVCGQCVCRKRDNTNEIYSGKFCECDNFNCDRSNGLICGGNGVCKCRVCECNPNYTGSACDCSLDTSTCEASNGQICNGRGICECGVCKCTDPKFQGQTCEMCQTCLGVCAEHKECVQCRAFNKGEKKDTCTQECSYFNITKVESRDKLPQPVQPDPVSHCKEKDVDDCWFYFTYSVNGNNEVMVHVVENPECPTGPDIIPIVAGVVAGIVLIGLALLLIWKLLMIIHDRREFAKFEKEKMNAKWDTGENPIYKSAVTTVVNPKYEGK
Chain of Integrin beta-1 (Homo sapiens) + Integrin alpha-4 (Homo sapiens) (P13612 whole entry, looked up): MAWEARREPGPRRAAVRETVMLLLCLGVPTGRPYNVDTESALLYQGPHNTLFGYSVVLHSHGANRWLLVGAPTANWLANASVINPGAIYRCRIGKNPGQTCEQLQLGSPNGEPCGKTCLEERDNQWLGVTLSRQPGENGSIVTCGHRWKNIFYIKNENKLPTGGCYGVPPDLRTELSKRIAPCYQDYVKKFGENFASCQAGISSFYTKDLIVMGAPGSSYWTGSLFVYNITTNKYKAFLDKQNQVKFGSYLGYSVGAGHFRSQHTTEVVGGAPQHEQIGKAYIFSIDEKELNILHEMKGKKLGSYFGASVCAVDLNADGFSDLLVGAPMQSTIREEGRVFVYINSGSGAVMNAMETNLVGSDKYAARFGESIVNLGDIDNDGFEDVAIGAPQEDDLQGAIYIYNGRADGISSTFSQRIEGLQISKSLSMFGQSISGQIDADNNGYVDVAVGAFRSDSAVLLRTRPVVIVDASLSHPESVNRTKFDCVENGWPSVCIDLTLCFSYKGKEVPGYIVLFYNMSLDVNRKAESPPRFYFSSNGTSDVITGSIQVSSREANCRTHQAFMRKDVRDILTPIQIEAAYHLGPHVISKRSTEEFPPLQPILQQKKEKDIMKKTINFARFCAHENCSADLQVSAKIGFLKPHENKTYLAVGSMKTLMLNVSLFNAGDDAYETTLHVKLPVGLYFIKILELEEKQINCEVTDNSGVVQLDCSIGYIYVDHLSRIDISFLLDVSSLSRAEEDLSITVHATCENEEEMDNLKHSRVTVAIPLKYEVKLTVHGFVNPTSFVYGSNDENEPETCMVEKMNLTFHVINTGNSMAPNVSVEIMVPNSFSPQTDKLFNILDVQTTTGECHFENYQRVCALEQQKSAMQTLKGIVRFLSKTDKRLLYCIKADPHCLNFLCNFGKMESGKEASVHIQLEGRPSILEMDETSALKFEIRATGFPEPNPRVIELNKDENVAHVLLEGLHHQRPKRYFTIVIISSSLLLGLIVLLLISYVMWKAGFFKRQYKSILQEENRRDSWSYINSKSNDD
Chain of AP-2 complex subunit beta (Homo sapiens) (P63010 whole entry, looked up, the tested form may be a part, one chain of several): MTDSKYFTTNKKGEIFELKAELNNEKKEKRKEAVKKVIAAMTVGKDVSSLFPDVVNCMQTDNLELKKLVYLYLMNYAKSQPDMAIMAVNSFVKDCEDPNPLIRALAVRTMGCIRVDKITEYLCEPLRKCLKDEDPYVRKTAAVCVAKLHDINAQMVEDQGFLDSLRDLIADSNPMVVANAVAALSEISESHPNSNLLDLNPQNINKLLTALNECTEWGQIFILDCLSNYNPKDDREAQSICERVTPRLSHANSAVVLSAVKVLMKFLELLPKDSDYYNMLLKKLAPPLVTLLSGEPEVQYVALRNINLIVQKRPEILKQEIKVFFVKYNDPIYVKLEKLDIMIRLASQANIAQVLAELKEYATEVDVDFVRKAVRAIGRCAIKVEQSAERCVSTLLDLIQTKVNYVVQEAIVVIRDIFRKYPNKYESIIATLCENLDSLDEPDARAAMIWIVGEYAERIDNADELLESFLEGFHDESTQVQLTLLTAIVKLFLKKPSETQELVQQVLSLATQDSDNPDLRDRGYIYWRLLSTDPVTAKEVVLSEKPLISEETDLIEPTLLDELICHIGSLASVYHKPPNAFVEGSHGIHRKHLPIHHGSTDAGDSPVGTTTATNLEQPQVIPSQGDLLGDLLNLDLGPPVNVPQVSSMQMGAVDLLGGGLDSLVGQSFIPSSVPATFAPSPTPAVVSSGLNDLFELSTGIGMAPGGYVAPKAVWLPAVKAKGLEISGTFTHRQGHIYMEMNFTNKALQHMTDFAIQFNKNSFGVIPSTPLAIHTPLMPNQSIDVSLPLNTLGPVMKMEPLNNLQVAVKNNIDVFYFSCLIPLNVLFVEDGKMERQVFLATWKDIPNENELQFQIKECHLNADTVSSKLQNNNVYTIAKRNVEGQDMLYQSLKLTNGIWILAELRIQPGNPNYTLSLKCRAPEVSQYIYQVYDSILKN
Chain of ATP-binding cassette sub-family B member 6 (Homo sapiens) (Q9NP58 whole entry, looked up): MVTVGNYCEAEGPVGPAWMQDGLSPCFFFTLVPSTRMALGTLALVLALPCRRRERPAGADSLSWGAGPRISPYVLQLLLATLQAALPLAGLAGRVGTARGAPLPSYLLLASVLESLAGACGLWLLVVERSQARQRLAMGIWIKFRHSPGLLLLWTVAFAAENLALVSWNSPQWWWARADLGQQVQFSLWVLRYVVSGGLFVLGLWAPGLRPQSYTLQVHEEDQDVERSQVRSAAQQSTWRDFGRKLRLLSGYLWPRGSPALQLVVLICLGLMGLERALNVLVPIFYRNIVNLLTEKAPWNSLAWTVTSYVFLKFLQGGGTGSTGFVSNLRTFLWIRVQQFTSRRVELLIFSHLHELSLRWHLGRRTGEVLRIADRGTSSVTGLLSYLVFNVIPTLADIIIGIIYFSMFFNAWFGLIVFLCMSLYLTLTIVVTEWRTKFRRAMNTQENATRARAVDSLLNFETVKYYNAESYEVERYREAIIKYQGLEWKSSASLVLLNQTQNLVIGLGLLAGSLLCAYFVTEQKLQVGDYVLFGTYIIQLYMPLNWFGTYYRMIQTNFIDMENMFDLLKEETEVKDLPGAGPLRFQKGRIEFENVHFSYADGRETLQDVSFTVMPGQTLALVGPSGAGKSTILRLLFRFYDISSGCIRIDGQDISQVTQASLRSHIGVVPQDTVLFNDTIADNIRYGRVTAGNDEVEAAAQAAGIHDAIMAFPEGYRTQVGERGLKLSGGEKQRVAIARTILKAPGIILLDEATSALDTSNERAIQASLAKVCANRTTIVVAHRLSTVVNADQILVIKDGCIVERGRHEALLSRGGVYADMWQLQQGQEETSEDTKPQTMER
Chain of Beta-2 adrenergic receptor (Homo sapiens) (P07550 whole entry, looked up): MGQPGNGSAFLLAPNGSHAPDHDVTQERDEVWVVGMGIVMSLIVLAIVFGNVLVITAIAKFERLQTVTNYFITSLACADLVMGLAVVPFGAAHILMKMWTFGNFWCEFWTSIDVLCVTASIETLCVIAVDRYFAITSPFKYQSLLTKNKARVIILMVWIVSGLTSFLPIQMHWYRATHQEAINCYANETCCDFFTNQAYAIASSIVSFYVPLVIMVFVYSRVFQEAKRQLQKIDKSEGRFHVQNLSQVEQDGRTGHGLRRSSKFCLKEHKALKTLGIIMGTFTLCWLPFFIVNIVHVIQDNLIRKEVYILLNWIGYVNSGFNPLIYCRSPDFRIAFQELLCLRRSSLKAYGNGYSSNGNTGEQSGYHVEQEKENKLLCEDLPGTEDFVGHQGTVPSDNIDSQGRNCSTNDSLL
Chain of Beta-adrenergic receptor kinase 1 (Homo sapiens) (P25098 whole entry, looked up): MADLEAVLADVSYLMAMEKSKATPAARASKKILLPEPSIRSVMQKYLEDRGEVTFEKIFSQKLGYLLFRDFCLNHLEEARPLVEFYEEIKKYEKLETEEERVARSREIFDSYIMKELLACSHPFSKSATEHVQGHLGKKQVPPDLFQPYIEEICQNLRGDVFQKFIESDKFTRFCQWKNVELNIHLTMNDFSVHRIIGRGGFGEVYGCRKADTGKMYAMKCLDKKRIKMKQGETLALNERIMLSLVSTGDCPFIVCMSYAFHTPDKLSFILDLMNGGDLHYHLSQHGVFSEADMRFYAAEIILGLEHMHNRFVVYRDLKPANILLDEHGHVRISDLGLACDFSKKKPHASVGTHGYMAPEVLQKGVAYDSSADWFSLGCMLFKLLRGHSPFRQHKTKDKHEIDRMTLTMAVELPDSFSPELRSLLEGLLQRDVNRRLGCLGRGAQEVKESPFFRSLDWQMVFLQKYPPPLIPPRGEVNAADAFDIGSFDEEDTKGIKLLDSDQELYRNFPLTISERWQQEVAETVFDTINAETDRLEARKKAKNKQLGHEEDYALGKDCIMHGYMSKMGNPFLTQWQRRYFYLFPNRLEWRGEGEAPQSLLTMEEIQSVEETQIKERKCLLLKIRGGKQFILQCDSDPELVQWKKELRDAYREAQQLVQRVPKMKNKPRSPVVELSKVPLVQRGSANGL

As for `CCc1cccc2c1NC1(CCCC1)CC2C` (stereo unspecified), in experiment [1], the double positive events was 58.5%. Further, the vesicle binding response in experiment [1] was 185% (inactive). Also, the inhibition (usually the change of the read-out against control, counted positive when it falls) in experiment [2] is -16.8% (inactive); in [6] it was -1.05% (inactive); in [10], -41% (inactive). Also, the superoxide response (% of plate) in [3] is 96.3% (inactive). In experiment [4], the aptamer binding inhibition was 4% (inactive). Moreover, the results for the response in experiment [5] and in experiment [7] were 45.9% (active) and 1.08% (inactive), respectively. Further, the binding (% of control) in experiment [8] was 97.6% (inactive). For the same molecule, the efflux inhibition (fraction of control) in experiment [9] is -0.06 (inactive). Further, the differentiation response in experiment [11] was 10.4% (inactive).

In the case of `CC(=O)c1c(C)[nH]c(C(=O)OCc2ccccc2)c1C`, the double positive events in experiment [1] was determined as 60.2%. For the same molecule, the vesicle binding response in [1] is 120% (inactive). In addition, the inhibition in experiment [2] was 1.59% (inactive); in experiment [6] it was 9.32% (inactive); in experiment [10] it was 1% (inactive). The superoxide response (% of plate) in experiment [3] is 103% (inactive). In experiment [4], the aptamer binding inhibition is 3% (inactive). Moreover, the response in experiment [5] was -5.41% (inactive); in experiment [7] it was 0.36% (inactive). In experiment [8], the binding (% of control) is 103% (inactive). For the same molecule, in experiment [9], the efflux inhibition (fraction of control) was -0.25 (inactive). In experiment [11], the differentiation response is -13.3% (inactive).

Take `COc1ccccc1C(CC(=O)Nc1ccccc1C)c1ccc(OC(C)C)cc1` (stereo unspecified): the double positive events in [1] amounted to 63.5%. Besides, the vesicle binding response in experiment [1] was 263% (inactive). Also, the results for the inhibition in experiment [2], in experiment [6] and in experiment [10] were 9.95% (inactive), -4.43% (inactive) and 0% (inactive), respectively. The superoxide response (% of plate) in experiment [3] is 92.7% (inactive). The aptamer binding inhibition in experiment [4] was 4% (inactive). The values for the response in experiment [5] and in experiment [7] were -15% (inactive) and -5.65% (inactive), respectively. Moreover, the binding (% of control) in experiment [8] was 105% (inactive). For the same molecule, in [9], the efflux inhibition (fraction of control) is 0.54 (active). Besides, in experiment [11], the differentiation response was -1.05% (inactive).

Take `C=C(C)c1nc2cc(OC)c(OC)cc2c(=O)o1`: the double positive events in experiment [1] was found to be 66.2%. In addition, the vesicle binding response in [1] is 181% (inactive). Also, the results for the inhibition in experiment [2], in experiment [6] and in experiment [10] were -9.06% (inactive), 0.91% (inactive) and 11% (inactive), respectively. In addition, the superoxide response (% of plate) in [3] is 96.8% (inactive). Further, in [4], the aptamer binding inhibition was 0% (inactive). The response in experiment [5] was -1.85% (inactive); in [7], 2.81% (inactive). Further, the binding (% of control) in experiment [8] is 105% (inactive). The efflux inhibition (fraction of control) in [9] was -0.46 (inactive). Also, in [11], the differentiation response is 9.01% (inactive).

In [1], `O=C(c1ccccc1)N1CCN(C(=O)c2ccccc2)CC1` yielded a double positive events of 57.3%. Moreover, in [1], the vesicle binding response is 175% (inactive). The inhibition in experiment [2] was -0.43% (inactive); in experiment [6], -3.54% (inactive); in experiment [10], 3% (inactive). In addition, the superoxide response (% of plate) in experiment [3] was 102% (inactive). The aptamer binding inhibition in [4] is 7% (inactive). Also, the results for the response in experiment [5] and in [7] were -22.4% (inactive) and -5.95% (inactive), respectively. In addition, the binding (% of control) in [8] was 104% (inactive). Further, the efflux inhibition (fraction of control) in experiment [9] is -0.13 (inactive). The differentiation response in experiment [11] was 12% (inactive).

`O=c1[nH]c(Cc2ccccc2)nc2c1oc1ccccc12` had a double positive events in [1] of 58.4%. Also, the vesicle binding response in experiment [1] is 200% (inactive). Moreover, the figures for the inhibition in experiment [2], in [6] and in experiment [10] were -7.25% (inactive), -7.86% (inactive) and 4% (inactive), respectively. Further, in [3], the superoxide response (% of plate) is 94% (inactive). Besides, the aptamer binding inhibition in experiment [4] was 12% (inactive). The response was 0.02% (inactive) in [5] and -2.08% (inactive) in experiment [7]. The binding (% of control) in experiment [8] was 97% (inactive). For the same molecule, the efflux inhibition (fraction of control) in [9] is -0.17 (inactive). The differentiation response in [11] was -4% (inactive).

In experiment [1], `Nc1ccc(N=Nc2ccccc2)c(N)n1` yielded a double positive events of 61.7%. In addition, the vesicle binding response in experiment [1] is 133% (inactive). Moreover, the inhibition in experiment [2] is 28.7% (inactive); in [6] it was 4.28% (inactive); in experiment [10] it was 4% (inactive). Moreover, in [3], the superoxide response (% of plate) is 114% (inactive). In addition, the aptamer binding inhibition in [4] is 3% (inactive). The response is -11.9% (inactive) in experiment [5] and 6.54% (inactive) in experiment [7]. The binding (% of control) in experiment [8] is 103% (inactive). The efflux inhibition (fraction of control) in experiment [9] was -0.26 (inactive). In addition, the differentiation response in experiment [11] is -5.97% (inactive).

`N/C(=N/OS(=O)(=O)c1ccc([N+](=O)[O-])cc1)c1ccncc1` yielded a double positive events in experiment [1] of 61.1%. Moreover, in experiment [1], the vesicle binding response is 135% (inactive). The inhibition in experiment [2] was 1.59% (inactive); in experiment [6] it was -1.57% (inactive); in [10], 18% (inactive). The superoxide response (% of plate) in experiment [3] was 108% (inactive). In addition, the aptamer binding inhibition in [4] was 1% (inactive). Also, the response is -5.72% (inactive) in [5] and 6.86% (inactive) in experiment [7]. The binding (% of control) in experiment [8] was 107% (inactive). In experiment [9], the efflux inhibition (fraction of control) is -0.08 (inactive). Also, the differentiation response in experiment [11] is -8.96% (inactive).

Consider `NC(=O)N1c2ccccc2C=Cc2ccccc21`, for which the double positive events in [1] amounted to 56%. In experiment [1], the vesicle binding response is 120% (inactive). The inhibition is 5.61% (inactive) in experiment [2], 1.72% (inactive) in [6] and 11% (inactive) in [10]. In addition, in experiment [3], the superoxide response (% of plate) was 112% (inactive). Besides, the aptamer binding inhibition in [4] is 3% (inactive). Moreover, the response was 13.8% (inactive) in experiment [5] and -12.4% (inactive) in experiment [7]. For the same molecule, the binding (% of control) in experiment [8] was 98.5% (inactive). For the same molecule, the efflux inhibition (fraction of control) in [9] is -0.07 (inactive). In addition, the differentiation response in experiment [11] was -3.11% (inactive).

`Nc1ccc2[nH]ncc2c1` displayed a double positive events in [1] of 62.1%. For the same molecule, the vesicle binding response in experiment [1] was 174% (inactive). Moreover, the inhibition in experiment [2] was -8.62% (inactive); in [6], 11.5% (inactive); in [10], -7% (inactive). Further, in experiment [3], the superoxide response (% of plate) was 110% (inactive). The aptamer binding inhibition in experiment [4] was 12% (inactive). The response in experiment [5] is 20.4% (inactive); in experiment [7] it was 1.54% (inactive). In addition, the binding (% of control) in experiment [8] is 104% (inactive). Besides, the efflux inhibition (fraction of control) in experiment [9] was 0.73 (active). The differentiation response in [11] was 87.2% (active).

In experiment [1], `COc1ccc(CCCC(=O)O)c(C)c1` returned a double positive events of 63.8%. In experiment [1], the vesicle binding response is 282% (inactive). For the same molecule, the inhibition in experiment [2] was -9.06% (inactive); in experiment [6], 5.62% (inactive); in experiment [10], 17% (inactive). Also, the superoxide response (% of plate) in [3] is 92.3% (inactive). Further, the aptamer binding inhibition in [4] is -1% (inactive). In addition, the results for the response in [5] and in experiment [7] were 1.17% (inactive) and -1.31% (inactive), respectively. Moreover, the binding (% of control) in experiment [8] is 111% (inactive). Moreover, the efflux inhibition (fraction of control) in [9] is -0.2 (inactive). Further, the differentiation response in experiment [11] was 0% (inactive).

Molecule `O=C1CCCCCN1Cc1ccccc1` registered a double positive events in experiment [1] of 62.4%. Further, the vesicle binding response in experiment [1] was 208% (inactive). Also, the inhibition is 3.67% (inactive) in experiment [2], -4.78% (inactive) in experiment [6] and 5% (inactive) in experiment [10]. The superoxide response (% of plate) in experiment [3] is 97.2% (inactive). The aptamer binding inhibition in experiment [4] is 7% (inactive). Moreover, the values for the response in [5] and in experiment [7] were -1.56% (inactive) and 5.84% (inactive), respectively. The binding (% of control) in [8] was 101% (inactive). Further, in [9], the efflux inhibition (fraction of control) is -0.24 (inactive). Further, the differentiation response in experiment [11] is 8.8% (inactive).

Regarding `CN1CCc2cccc3c2[C@@H]1Cc1ccc(O)c(O)c1-3`, in experiment [1], the double positive events was 61%. Moreover, in experiment [1], the vesicle binding response is 194% (inactive). The inhibition was -38.6% (inactive) in experiment [2], 6.55% (inactive) in [6] and -20% (inactive) in experiment [10]. For the same molecule, in experiment [3], the superoxide response (% of plate) is 93.1% (inactive). In [4], the aptamer binding inhibition was 11% (inactive). Also, the results for the response in experiment [5] and in experiment [7] were 26.8% (inactive) and -9.4% (inactive), respectively. Further, in experiment [8], the binding (% of control) is 100% (inactive). Besides, the efflux inhibition (fraction of control) in experiment [9] was -0.09 (inactive). For the same molecule, the differentiation response in experiment [11] was 5.85% (inactive).
